Test results reported in PubChem BioAssay (Tox21).
Records with an inconclusive call do not appear. Calls of active or inactive are those of the source. Unless noted, the call rests on the fitted dose curve.

What was measured:
[1] = Nuclear factor erythroid 2-related factor 2/antioxidant responsive element (Nrf2/ARE) small molecule agonists: luciferase reporter gene qHTS assay in human keratinocytes (AID 1919969); further: nearly all actives have a fitted effect of over 35% in size; further: potency means the concentration at half of the fitted maximal effect
[2] = molecular target: Gonadotropin-releasing hormone receptor (Homo sapiens) (UniProt P30968); test: Human gonadotropin-releasing hormone receptor (GnRHR) small molecule agonists, calcium flux assay in GnRHR-HEK293 cells (AID 1920063); further: nearly all actives have a fitted effect of over 35% in size; further: potency means the concentration at half of the fitted maximal effect
Method in brief: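 HEK293 cells stably expressing human GnRHR were dye-loaded for 1 h at 37 C. Compound was added in agonist mode and fluorescence (Ex/Em 480/540) recorded kinetically for 3 min. Fifteen concentrations, triplicates.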

[3] = molecular target: KiSS-1 receptor (Homo sapiens) (UniProt Q969F8); test: Human kisspeptin (KISS1R) small molecule agonists, calcium flux assay in KISS1R-HEK293 cells (AID 1920064; active means well fitted activation curve with a large enough effect in the repeat runs)
Method in brief: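 HEK293 cells stably expressing human KISS1R were loaded with calcium dye for 1 h at 37 C, then given compound; fluorescence (Ex/Em 480/540) was read kinetically for 3 min. Fifteen concentrations, triplicate.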

[4] = G protein-coupled receptor (GPCR) small molecule agonists, calcium flux assay: HEK293 wild type cell line counter screen (AID 1920065)
Method in brief: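 Wild-type HEK293 cells plated 18 h, loaded with calcium dye 1 h at 37 C, then compounds added in agonist mode (ATP as positive control). Kinetic fluorescence Ex/Em 480/540 recorded 3 min at 1 sec intervals; 15 concentrations, triplicate.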

[5] = p53 small molecule agonists, cell-based qHTS assay with human liver microsomes (AID 1963577);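 further: p53 response element beta-lactamase reporter cells with liver microsomes plus NADPH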
Method in brief: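 p53RE-bla cells; 5 h settle, 37 C/5% CO2; cpd + HLM 0.5 mg/mL + NADPH 0.5 mg/mL (final); 16 h 37 C; LiveBLAzer 2 h RT dark; fluorescence readout.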

[6] = p53 small molecule agonists, cell-based qHTS assay with rat liver microsomes (AID 1963578)
Method in brief: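 Rat liver microsome activation: microsomes 0.5 mg/mL, NADPH 0.5 mg/mL final; p53RE-bla cells, 16 h 37 C; LiveBLAzer readout, 2 h RT dark.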

[7] = p53 small molecule agonists, cell-based qHTS assay with human liver microsomes: qHTS cell viability counter screen (AID 1963579); further: nearly all actives have a fitted effect of over 45% in size; further: potency means the concentration at half of the fitted maximal effect
Method in brief: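 Luminescent CellTiter-Glo read-out, 30 min at room temperature, gauged cytotoxicity in p53RE-bla cells exposed 16 h at 37 C to DMSO-dissolved compounds with metabolic activation by human liver microsomes and NADPH, each 0.5 mg/mL final.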

[8] = p53 small molecule agonists, cell-based qHTS assay with rat liver microsomes: qHTS cell viability counter screen (AID 1963580); further: nearly all actives have a fitted effect of over 45% in size; further: potency means the concentration at half of the fitted maximal effect
Method in brief: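 HCT-116 p53RE-bla, 4,000 cells/well, 5 h pre-incubation; cpd + rat liver microsomes 0.5 mg/mL + NADPH 0.5 mg/mL (final); 16 h, 37 C; CellTiter-Glo, 30 min RT; luminescence.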

[9] = p53 small molecule agonists, cell-based qHTS assay: qHTS cell viability counter screen (AID 1963581); further: nearly all actives have a fitted effect of over 45% in size; further: potency means the concentration at half of the fitted maximal effect
Method in brief: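 p53RE-bla HCT-116 cells, compounds added 5 h after plating and incubated 16 h at 37 C. Cytotoxicity measured in the same wells as intracellular ATP by CellTiter-Glo luminescence after 30 min at room temperature.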

[10] = molecular target: 5-hydroxytryptamine receptor 2A (Homo sapiens) (UniProt P28223); test: 5-hydroxytryptamine receptor 2A (HTR2A) small molecule antagonists, cell-based qHTS assay (AID 1963586); further: nearly all actives have a fitted effect of over 45% in size; further: potency means the concentration at half of the fitted maximal effect
Method in brief: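 Antagonist-mode intracellular calcium assay: DOI (4 nM) added after 5 min compound pre-incubation at room temperature to dye-loaded HTR2A-CHO cells. Fluorescence followed for 3 min, sampled every second.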

[11] = molecular target: 5-hydroxytryptamine receptor 2A (Homo sapiens) (UniProt P28223); test: 5-hydroxytryptamine receptor 2A (HTR2A) small molecule agonists, cell-based qHTS assay (AID 1963587); further: nearly all actives have a fitted effect of over 30% in size
Method in brief: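 Kinetic calcium-flux fluorescence (2 min, 1 sec intervals) after compound addition in agonist mode. HTR2A-CHO cells were cultured 18 h, then dye-loaded 1 h at 37 C.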

[12] = molecular target: Muscarinic acetylcholine receptor M1 (Homo sapiens) (UniProt P11229); test: Cholinergic receptor muscarinic 1 (CHRM1) small molecule antagonists, cell-based qHTS assay (AID 1963588); further: nearly all actives have a fitted effect of over 40% in size
Method in brief: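 CHRM1-CHO calcium-flux assay, antagonist mode. Cells were seeded 18 h, dye-loaded 1 h at 37 C and given compound for 5 min at RT, then acetylcholine was added at 50nM. FDSS fluorescence was read 3 min; 15 concentrations, three runs.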

[13] = cAMP Responsive Elements (CRE) small molecule antagonists, cell-based qHTS assay (AID 1963591; active means well fitted inhibition curve with a large enough effect in the signal ratio in the repeat runs, not every such curve was filed as active; the % refers to the signal ratio)
Method in brief: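 CRE-bla HEK293T cells plated 18 h, then given compound plus NKH477 at 0.25 uM final for 3 h at 37C. Beta-lactamase reporter read with LiveBLAzer B/G FRET substrate after 2 h at room temperature.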

[14] = molecular target: Beta-2 adrenergic receptor (Homo sapiens) (UniProt P07550); test: Adrenergic beta2 receptor (ADRB2) small molecule antagonists, cell-based qHTS assay (AID 1963592); further: series mostly up to about 92 µM; nearly all actives have a fitted effect of over 50% in size
Method in brief: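 Cells (CHO, stable ADRB2 overexpression) incubated 18-20hr at 37C; compounds added from DMSO; agonist mix (1nM isoproterenol, 100uM IBMX, 25uM Ro-20-1724) added; 0.5hr RT; d2-cAMP and anti-cAMP-cryptate added; 1hr RT; 665/615 nm read.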

[15] = molecular target: D(2) dopamine receptor (Homo sapiens) (UniProt P14416); test: Dopamine D2 receptor (DRD2) small molecule agonists, cell-based qHTS assay (AID 1963594); further: nearly all actives have a fitted effect of over 35% in size; further: potency means the concentration at half of the fitted maximal effect
Method in brief: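 cAMP accumulation in DRD2-HEK293 cells measured by HTRF after 1 h detection; compounds added 10 min before NKH477 (200nM […]) forskolin-analogue stimulation, 30 min at room temperature, with Ro20-1724 present at 0.1 mM final.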

[16] = molecular target: D(2) dopamine receptor (Homo sapiens) (UniProt P14416); test: Dopamine D2 receptor (DRD2) small molecule antagonists, cell-based qHTS assay (AID 1963595; active means well fitted inhibition curve with a large enough effect in the signal ratio in the repeat runs, with a control signal flat; the % refers to the signal ratio)
Method in brief: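 Cells were plated and grown for 24 h at 37 °C. Ro20-1724 (0.1 mM final) went in first, then compound for 10 min. NKH477 (200 nM) with quinpirole (12 nM) followed for 30 min at RT, then HTRF detection reagents for 1 h.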

[17] = p53 small molecule agonists, cell-based qHTS assay (AID 1963582; active means well fitted activation curve with a large enough effect in the signal ratio in the repeat runs, not every such curve was filed as active; the % refers to the signal ratio)
Method in brief: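 p53RE-bla reporter cells, compounds added in DMSO after 5 h plating, incubated 16 h at 37 C. Beta-lactamase read via 2 h room-temperature LiveBLAzer B/G FRET substrate, fluorescence intensity.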

[18] = molecular target: Muscarinic acetylcholine receptor M1 (Homo sapiens) (UniProt P11229); test: Cholinergic receptor muscarinic 1 (CHRM1) small molecule agonists, cell-based qHTS assay (AID 1963589); further: nearly all actives have a fitted effect of over 35% in size
Method in brief: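 CHO cells stably expressing human CHRM1 were loaded with calcium dye for 1 h at 37 C, then compound was added in agonist mode. Intracellular calcium fluorescence was followed kinetically at 1 s intervals. Fifteen concentrations were tested in three independent runs.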

[19] = cAMP Responsive Elements (CRE) small molecule agonists, cell-based qHTS assay (AID 1963590)
Method in brief: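 CRE-bla HEK 293T cells, 2,000/well in DMEM with 10% dialyzed FBS and 25 mM HEPES, pre-incubated 18 h at 37 C, then exposed to compound 3 h at 37 C. Beta-lactamase reporter read with LiveBLAzer B/G FRET substrate after 2 h at room temperature.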

[20] = molecular target: Beta-2 adrenergic receptor (Homo sapiens) (UniProt P07550); test: Adrenergic beta2 receptor (ADRB2) small molecule agonists, cell-based qHTS assay (AID 1963593);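 further: CHO cells stably overexpressing human ADRB2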
Method in brief: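 CHO cells stably over-expressing ADRB2 were plated overnight at 37C, then dosed with compounds plus a stimulation mix containing 100uM IBMX and 25uM Ro-20-1724 for 0.5hr at room temperature. cAMP was measured by HTRF competition, 1hr.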

Measured: Potency

Sequence of Gonadotropin-releasing hormone receptor (Homo sapiens) (P30968 whole entry, looked up): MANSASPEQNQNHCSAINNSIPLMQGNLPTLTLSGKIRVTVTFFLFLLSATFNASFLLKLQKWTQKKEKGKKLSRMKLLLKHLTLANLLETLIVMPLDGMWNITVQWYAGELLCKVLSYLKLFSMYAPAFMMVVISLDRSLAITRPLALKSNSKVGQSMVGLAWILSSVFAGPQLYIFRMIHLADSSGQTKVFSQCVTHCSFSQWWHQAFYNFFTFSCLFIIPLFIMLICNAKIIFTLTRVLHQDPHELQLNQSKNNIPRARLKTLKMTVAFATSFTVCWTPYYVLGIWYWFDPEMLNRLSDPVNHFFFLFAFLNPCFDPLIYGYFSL
Sequence of D(2) dopamine receptor (Homo sapiens) (P14416 whole entry, looked up): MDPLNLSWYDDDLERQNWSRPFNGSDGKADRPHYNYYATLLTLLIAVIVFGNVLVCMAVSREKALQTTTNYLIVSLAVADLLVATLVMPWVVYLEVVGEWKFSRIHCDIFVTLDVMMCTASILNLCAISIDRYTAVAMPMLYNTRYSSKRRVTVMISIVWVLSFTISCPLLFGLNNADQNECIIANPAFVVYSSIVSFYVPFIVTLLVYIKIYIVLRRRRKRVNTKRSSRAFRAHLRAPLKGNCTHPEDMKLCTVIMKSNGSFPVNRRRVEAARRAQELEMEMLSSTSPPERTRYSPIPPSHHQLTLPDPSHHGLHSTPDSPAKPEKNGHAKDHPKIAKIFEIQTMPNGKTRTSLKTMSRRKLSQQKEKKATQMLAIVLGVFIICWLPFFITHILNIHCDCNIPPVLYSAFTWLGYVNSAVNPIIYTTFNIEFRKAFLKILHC
Sequence of Muscarinic acetylcholine receptor M1 (Homo sapiens) (P11229 whole entry, looked up): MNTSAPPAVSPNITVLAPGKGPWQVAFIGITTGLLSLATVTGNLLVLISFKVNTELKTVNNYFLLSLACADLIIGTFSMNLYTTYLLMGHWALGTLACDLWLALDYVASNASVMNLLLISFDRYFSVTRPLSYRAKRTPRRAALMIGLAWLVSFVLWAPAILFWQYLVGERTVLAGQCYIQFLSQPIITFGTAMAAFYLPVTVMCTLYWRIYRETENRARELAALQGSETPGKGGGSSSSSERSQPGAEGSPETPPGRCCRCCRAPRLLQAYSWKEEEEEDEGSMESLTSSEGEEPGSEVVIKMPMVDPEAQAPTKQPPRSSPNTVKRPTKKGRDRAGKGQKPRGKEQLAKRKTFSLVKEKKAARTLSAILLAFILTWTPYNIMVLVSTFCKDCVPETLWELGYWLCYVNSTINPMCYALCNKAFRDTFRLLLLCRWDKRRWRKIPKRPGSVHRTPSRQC
Sequence of 5-hydroxytryptamine receptor 2A (Homo sapiens) (P28223 whole entry, looked up): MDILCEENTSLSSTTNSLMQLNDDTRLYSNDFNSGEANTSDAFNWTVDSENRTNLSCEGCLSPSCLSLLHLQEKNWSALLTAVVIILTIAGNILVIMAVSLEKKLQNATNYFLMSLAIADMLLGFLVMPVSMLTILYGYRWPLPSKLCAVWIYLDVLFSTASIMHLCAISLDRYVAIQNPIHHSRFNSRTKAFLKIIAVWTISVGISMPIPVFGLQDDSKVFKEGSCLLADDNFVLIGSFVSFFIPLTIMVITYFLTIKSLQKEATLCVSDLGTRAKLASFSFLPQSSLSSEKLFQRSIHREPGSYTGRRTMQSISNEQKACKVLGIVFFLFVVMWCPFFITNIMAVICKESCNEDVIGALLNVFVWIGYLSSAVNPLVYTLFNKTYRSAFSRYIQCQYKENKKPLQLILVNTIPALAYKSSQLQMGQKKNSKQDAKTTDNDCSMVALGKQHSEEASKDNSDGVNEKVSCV
Sequence of Beta-2 adrenergic receptor (Homo sapiens) (P07550 whole entry, looked up): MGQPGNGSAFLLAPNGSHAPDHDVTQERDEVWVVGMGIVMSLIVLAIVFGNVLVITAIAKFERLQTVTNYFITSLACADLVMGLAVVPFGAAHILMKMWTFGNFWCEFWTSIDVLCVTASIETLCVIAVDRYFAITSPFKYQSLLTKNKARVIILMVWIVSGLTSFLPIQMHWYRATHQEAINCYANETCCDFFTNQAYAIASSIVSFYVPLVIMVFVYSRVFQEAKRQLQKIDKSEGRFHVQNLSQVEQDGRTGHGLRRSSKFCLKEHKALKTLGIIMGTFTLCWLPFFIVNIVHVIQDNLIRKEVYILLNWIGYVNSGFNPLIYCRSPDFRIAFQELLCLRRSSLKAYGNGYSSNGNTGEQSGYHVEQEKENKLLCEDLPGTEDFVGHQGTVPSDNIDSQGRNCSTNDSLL
Sequence of KiSS-1 receptor (Homo sapiens) (Q969F8 whole entry, looked up): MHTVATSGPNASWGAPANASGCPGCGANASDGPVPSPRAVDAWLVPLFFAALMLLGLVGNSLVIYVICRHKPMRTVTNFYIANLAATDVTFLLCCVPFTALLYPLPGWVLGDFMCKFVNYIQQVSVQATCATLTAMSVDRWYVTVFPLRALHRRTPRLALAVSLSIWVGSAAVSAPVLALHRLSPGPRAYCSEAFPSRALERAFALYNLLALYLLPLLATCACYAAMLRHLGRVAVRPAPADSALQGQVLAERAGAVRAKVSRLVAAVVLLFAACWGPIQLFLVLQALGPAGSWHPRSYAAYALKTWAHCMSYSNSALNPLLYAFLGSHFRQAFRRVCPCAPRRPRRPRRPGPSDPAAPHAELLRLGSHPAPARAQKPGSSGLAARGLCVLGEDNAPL

CC1=C(C)C(=O)C(CCCCC#CCCCC#CCO)=C(C)C1=O
active: [1] 29.8 µM
not listed: [17] | [18] | [19] | [20]
inactive: all other assays above

C=CCOc1nc(OCC=C)nc(OCC=C)n1
not listed: [19] | [20]
inactive: all other assays above

c1ccc(CCCc2ccccn2)cc1
not listed: [20]
inactive: all other assays above

CC(C)=CCC/C(C)=C/C=N/O
not listed: [12] | [13] | [17] | [19] | [20]
inactive: all other assays above

CCCCC/C=C/CC1CC(=O)OC1=O (stereo not given)
not listed: [20]
inactive: all other assays above

c1ccc([C@H]2CN3CCSC3=N2)cc1
not listed: [10] | [11] | [12] | [13] | [18] | [20]
inactive: all other assays above

O=C(O)c1snc(Cl)c1Cl
active: [1] 68.6 µM
not listed: [10] | [20]
inactive: all other assays above

CCOC(=O)Oc1ccc(CCNC(=O)[C@H](CCSC)NC(C)=O)cc1OC(=O)OCC
active: [15] 2.37 µM
not listed: [10] | [18] | [20]
inactive: all other assays above

NCc1ccco1
not listed: [19] | [20]
inactive: all other assays above

Cc1cc(NS(=O)(=O)c2ccc(N)cc2)nc(C)n1
not listed: [10]
inactive: all other assays above

Oc1c(I)cc(I)c2cccnc12
not listed: [10] | [11] | [12] | [14] | [17] | [18] | [20]
inactive: all other assays above

COc1c(Br)cc(Br)c(C)c1Br
not listed: [12] | [20]
inactive: all other assays above

NC(CS)C(=O)O (stereo not given)
not listed: [20]
inactive: all other assays above

C/C=C/C(=O)Oc1c(CCCCCC(C)C)cc([N+](=O)[O-])cc1[N+](=O)[O-]
inactive: [1] | [3] | [4] | [5] | [6] | [14] | [15] | [16]
active: [2] 38.9 µM | [7] 14.5 µM | [8] 40.8 µM | [9] 11.5 µM | [10] 21.1 µM

O=C(Oc1ccccc1C(=O)O)c1ccccc1O
not listed: [10] | [11] | [12] | [18]
inactive: all other assays above

O=C1OC(=O)c2cccc3cccc1c23
active: [1] 27.6 µM
not listed: [18] | [20]
inactive: all other assays above
